From PubChem BioAssay
LDHA inh: LDHA (human) enzyme inhibition | P00338 | 0.15% of 480,000 active | purified LDHA, NADH/diaphorase-resazurin fluorescence; active compounds read low | activity change, % (values are at about 110 or 230 µM) | AID 1347041; in the data active means activity change below about -30%; inconclusive means mostly about -25% to -30%;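 further: plate controls were DMSO wells for no effect and wells without enzyme for full effect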
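Resorufin fluorescence (ex540/em590), read at 0 and 20 min after diaphorase/resazurin addition, reports the NADH left after a 5 min room-temperature reaction of 2 nM human LDH5 with 0.06 mM NADH and 0.2 mM pyruvate.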
TDP1 cell CPT: growth inhibition of DT40 Tdp1-/-;hTDP1 cells with camptothecin (screen for TDP1 inhibitors) | Potency, µM (series often up to 46.2 µM), for the others: at the highest dose activity change, negative = growth inhibition, hits mostly inhibitors | 12% of 420,000 active | chicken DT40 Tdp1-/-;hTDP1 cells + 20 nM CPT, ATP luminescence, 48 h; further: potency means the concentration at half of the fitted maximal effect; nearly all actives have a fitted effect of over 55% in size
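Chicken DT40 Tdp1-/- cells complemented with human TDP1, 400 cells/well, exposed to compounds plus 20 nM camptothecin for at least 48 h at 37 C; viability read as ATP content by CellTiter-Glo luminescence.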
IL1B secr inh: blocks inflammasome-driven IL-1 beta release | THP-1 LPS/ATP IL-1B secretion, AlphaLISA, 16 h; active compounds read low | activity change, % at 57.5 µM | 4.7% of 360,000 active | AID 743279; in the data active means activity change below about -50%; inconclusive means mostly about -30% to -49%
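Secreted IL-1B measured by AlphaLISA bead assay after 16 h compound exposure of THP-1 cells; compounds (final up to 57.5 uM) added 1 h before LPS (250 ng/mL) and ATP (1.25 mM) stimulation; lower signal means less secretion.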
TDP1 cell noCPT: qHTS for Inhibitors of human tyrosyl-DNA phosphodiesterase 1 (TDP1): qHTS in cells in absence of CPT; DT40 Tdp1-/- hTDP1 cells, no CPT, ATP luminescence, 48 h; Potency, µM (doses to about 46.2 µM), inactives show at the highest dose activity change, negative = growth inhibition, usual class: inhibitors; 15% of 420,000 active; further: potency means the concentration at half of the fitted maximal effect; nearly all actives have a fitted effect of over 55% in size
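Chicken DT40 Tdp1-/- cells complemented with human TDP1, screened without camptothecin (DMSO vehicle only), 400 cells/well. Compounds pin-transferred, cells incubated at 37 °C for at least 48 hr. Growth read as ATP-dependent luminescence (CellTiter-Glo, 30 min at RT).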
Gal4-VP16 FLuc: inhibits Gal4-VP16 luciferase reporter, ROR gamma counter-screen | Drosophila S2 Gal4-VP16 UAS-luciferase, luminescence, 20 h | Potency, µM (top dose mostly 53.6 µM), without a hit: at the top dose activity, negative = inhibition, most hits filed as inhibitors | 3.5% of 310,000 active;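 further: Gal4-VP16 expression switched on by copper sulfate through the metallothionein promoter; potency means the concentration at half of the fitted maximal effect; nearly all actives have a fitted effect of over 50% in size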
RORg inh: blocks mouse ROR gamma transcriptional activity | P51450 | Drosophila S2 Gal4-RORgamma UAS-luciferase reporter, 20 h | Potency, µM (titrated, usually from 53.6 µM), for inactives: at the top dose activity change, negative = inhibition, actives largely listed as inhibitors | 5.4% of 310,000 active; further: potency means the concentration at half of the fitted maximal effect; nearly all actives have a fitted effect of over 60% in size
Target sequence (P51450 whole entry, looked up, the tested form may be a part): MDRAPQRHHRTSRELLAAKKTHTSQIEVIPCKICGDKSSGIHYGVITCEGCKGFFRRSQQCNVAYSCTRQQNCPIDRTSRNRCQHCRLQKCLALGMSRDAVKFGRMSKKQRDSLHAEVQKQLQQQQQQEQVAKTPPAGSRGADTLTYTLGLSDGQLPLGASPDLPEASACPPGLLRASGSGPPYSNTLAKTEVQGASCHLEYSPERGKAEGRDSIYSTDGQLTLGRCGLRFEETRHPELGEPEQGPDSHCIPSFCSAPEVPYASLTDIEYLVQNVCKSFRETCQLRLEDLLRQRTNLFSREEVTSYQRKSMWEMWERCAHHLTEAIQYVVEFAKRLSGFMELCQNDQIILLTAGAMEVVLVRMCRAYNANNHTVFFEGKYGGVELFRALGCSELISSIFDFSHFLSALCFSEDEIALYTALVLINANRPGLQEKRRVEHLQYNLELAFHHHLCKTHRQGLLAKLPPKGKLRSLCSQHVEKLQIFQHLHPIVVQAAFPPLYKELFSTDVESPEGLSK
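Luciferase reporter read in Schneider cells carrying Gal4-RORγ (mouse) and UAS-Photinus luciferase; cells given compound 1 h before 700 uM copper sulfate induction, then incubated 20 h at ambient temperature.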
An asterisk follows results filed as active; u = inconclusive; x = not tested or not shown; [ ] = remark or other dose. Only some compounds are listed: those with a hit (about 18% of all), similar ones and a draw of the others. Unless noted, the call rests on the fitted dose curve; in most records, active means well fitted curve in the direction sought with a large enough effect; inconclusive means small, poorly fitted or top-dose-only effect, or another doubt; inactive means no such curve, though single readings can be large; an effect the other way counts as inactive or inconclusive. Unless noted, on the % scale 0 is the no-effect control and ±100 the full control effect.

SMILES	LDHA inh	TDP1 cell CPT	IL1B secr inh	TDP1 cell noCPT	Gal4-VP16 FLuc	RORg inh
CCn1c(/C=C/c2ccc(O)c(O)c2)nc2ccccc2c1=O	10.4	u	-18.6	6.51µM*	-9.2%	14.5%
COc1cc(C2C(C(=O)OC(C)C)=C(C)Nc3nc4ccccc4n32)cc(OC)c1OC (stereo not given)	-8.2	x	x	x	x	x
CCCNc1c(NS(=O)(=O)c2ccccc2Cl)c(=O)oc2ccccc12	13.7	x	x	x	x	x
COc1ccccc1NC(=O)Nc1c(NC2CCCC2)c2ccccc2oc1=O	1.3	x	x	x	x	x
COc1cccc(NC(=O)c2ccc(CN3CCN(c4ccccc4)CC3)cc2)c1	0.0	u	-1.8	18.4µM*	-28.1%	u
O=C(O)CC(C(=O)O)c1ccc(OCCCOc2ccc(C(CC(=O)O)C(=O)O)cc2)cc1 (stereo not given)	-8.8	x	x	x	x	x
CC(=O)N1CCc2cc(NC(=O)CCc3ncc(-c4ccccc4F)o3)ccc21	-18.1	x	x	x	x	x
O=C(COc1ccc(F)cc1)N1CCC(c2nc3ccccc3o2)CC1	4.8	x	x	x	x	x
Cc1sc(NC(=O)CCl)c(C(=O)c2ccccc2)c1C	2.5	18.4µM*	-98.2*	9.2µM*	-1.9%	12.5%
CCOC(=O)CSc1nc2c(c(=O)[nH]c(=O)n2C)n1Cc1cccc(Br)c1	2.3	x	x	x	x	x
CCN(CC)c1ncnc2c1ncn2[C@H]1CN(Cc2ccc(F)cc2)C[C@@H](CO)O1	-7.5	u	-6.1	-22.7%	x	x
CCNC(=O)C(C)NC(=O)C1CCC(C(C)(C)C)CC1 (stereo not given)	3.0	x	x	x	x	x
O=C(O)c1ccccc1NCc1ccco1	3.6	-19.1%	-0.8	u	-1.5%	0.6%
COc1ccc2c(C)c(CC(=O)Nc3ccc(C(C)=O)cc3)c(=O)oc2c1OC	8.1	x	x	x	x	x
O=C(NCc1ccco1)c1cc2nc(-c3cccs3)cc(C(F)(F)F)n2n1	-10.8	u	-20.9	u	-1.3%	2.5%
O=c1c2cc3c(nc2ncn1Cc1ccccc1F)CCCC3	-5.4	18.4µM*	x	u	x	x
CN1CCN(c2nc(N3CCN(c4ccccc4)CC3)ncc2F)CC1	-2.7	u	-71.0*	u	10.4%	0.5%
O=C(CNc1ccccc1)N/N=C/c1c(O)ccc2ccccc12	-9.2	10.3µM*	216.2	6.51µM*	2.82µM*	1.58µM*
Cc1csc(N(C(=O)c2cccc(S(=O)(=O)N3CCCC3)c2)c2ccccc2)n1	-1.9	20.6µM*	7.6	18.4µM*	8.6%	3.0%
O=C(Cn1ccc2ccccc2c1=O)NCCC(=O)N1CCN(c2cccc(C(F)(F)F)c2)CC1	-9.0	20.6µM*	-17.5	16.4µM*	-21.3%	u
Brc1cccc(CNc2nc3ccccc3n2CCN2CCCCC2)c1	-0.1	u	-29.7	u	-19.7%	4.47µM*
COC(=O)c1ccc(NC(=O)COC(=O)c2oc3ccccc3c2C)cc1	-5.7	x	x	x	x	x
Cc1cc(C)c2c(CC(=O)NCc3ccccc3)coc2c1	0.6	x	x	x	x	x
CCc1ccccc1NC(=S)NCc1cccn1C	2.2	-11.1%	0.0	-28.1%	11.2µM*	12.6µM*
Cc1ccccc1N1CCN(CCCN2C(=O)CC(=C(c3ccccc3)c3ccccc3)C2=O)CC1	-4.1	u	-18.3	23.1µM*	u	u
SMILES	LDHA inh	TDP1 cell CPT	IL1B secr inh	TDP1 cell noCPT	Gal4-VP16 FLuc	RORg inh
O=C(Nc1ccc(S(=O)(=O)N2CCCCC2)cc1)c1ccc(Cl)nc1	-7.7	18.4µM*	-20.6	6.51µM*	x	x
O=S(=O)(N=S(N1CCCCC1)N1CCCCC1)c1ccccc1	-11.0	9.2µM*	0.0	u	6.1%	-24.0%
CCN(CC)S(=O)(=O)c1ccc(C(C)NC(=O)c2nn(C)c(=O)c3ccccc23)cc1 (stereo not given)	8.6	x	x	x	x	x
COc1cc(/C=N/NC(=O)c2ccc(CN3C(=O)c4cccc5cccc3c45)cc2)cc(OC)c1O	1.3	13µM*	40.1	u	-6.1%	10.1%
O=C(Nc1cccnc1)C1Cc2c(-c3cccc(F)c3)ccnc2O1 (stereo not given)	-11.4	u	-14.5	u	x	x
CCN(CC)c1ccc(S(=O)(=O)Nc2cc(Cl)ccc2Cl)cc1NC(=S)NC(=O)C1CCCC1	-7.2	u	-50.2*	u	22.4µM*	5.01µM*
CCCNC(=O)CNC(=O)c1ccc2ccccc2n1	4.5	x	x	x	x	x
CC(C)(C)OC(=O)[C@H](Cc1ccccc1)NC(=O)c1nc[nH]c1C(=O)N1CCc2ccccc2C1	0.9	u	8.3	u	u	u
COc1cccc(-c2cnc3c(NC(C)=O)cc(-c4ccncc4)cn23)c1	5.3	u	-4.5	16.4µM*	x	x
O=C(NCc1cccs1)c1ccc(Cn2c(SCc3ccccc3)nc3cccnc32)cc1	-3.5	u	x	25.9µM*	x	x
Cc1nc(-c2ccccc2)sc1-c1ccc(SCC(=O)NCc2ccccc2)nn1	-4.0	-2.8%	x	-22.1%	x	x
CCSc1ccc2cc(C(=O)O)[nH]c2c1	-1.0	x	x	x	x	x
COC(=O)C1=C(C)N(c2ccc(OC)cc2)C(C)=C(C(=O)OC)C1c1ccc(OC)cc1	1.2	8.2µM*	-2.1	16.4µM*	0.1%	2.1%
CCCCn1c(=O)c2oc3ccccc3c2n(CC(=O)Nc2ccc(CC)cc2)c1=O	-1.5	13µM*	x	u	x	x
O=C1CCCC2=C1C(c1ccco1)Nc1ccc3ccccc3c12 (stereo not given)	16.0	20.6µM*	-13.0	18.4µM*	14.0%	21.0%
CC1=C(c2ccc(C)c(C)c2)S(=O)(=O)N=C1N1CCC(C(=O)N2CCC(C)CC2)CC1	0.0	u	x	6.51µM*	x	x
COCCn1c(SCC(=O)Nc2cc(C)c(Cl)cc2OC)nnc1-c1cccc(C)c1	1.2	x	x	x	x	x
Cn1c(SCC(=O)N2c3ccccc3Sc3ccc(Cl)cc32)nnc1-c1ccco1	-4.5	20.6µM*	-12.9	u	-13.1%	36.7%
Cn1c(=O)c2c(ncn2CC(=O)Nc2ccccc2C(=O)NC2CCCC2)n(C)c1=O	1.7	x	x	x	x	x
O=S(=O)(c1ccc(Cl)cc1)c1nc(-c2ccccc2F)oc1NCCCN1CCOCC1	-2.7	u	-73.9*	u	-1.8%	-30.0%
CCn1c(=O)n(CCC(=O)Nc2ccccc2C)c2ccccc21	-0.2	x	x	x	x	x
